Data: PMC12136788
Residue numbers refer to the chain shown, from its start. In all, about 24,000 sequences were measured (“enrichment r”: median about 0.99, highest 2% from about 3.7 on). For the sample, the highest values were picked, then their nearest neighbours and some sequences at random.

B1: chr16:57198444:57198445:-_ENSMUSG00000022749_ENSMUST00000023431|mus_mus|motif|central (ssRNA)
RNA: GGGAGUUCUACAGUCCGACGAUCCCUAAAAGAAGCUGGCGUCUUACUACAGUAAUACUGAGCCAAAGAGAACAGGUCUUCGGUGUCUUCCAGAUUCAGGCUGGCCGGGGUACUUUCCAAAAAGCGGAUAACUUCUUCUUUGCUCAACAGAGGAUUGAGCAUCA
B2: chr22:36164377:36164378:-_ENSG00000100320_ENST00000405409|hu_hu|motif|central (ssRNA)
RNA: GGGAGUUCUACAGUCCGACGAUCACGGCCCUCUACCACGGUGCCGUGUAAUUUCUCCCUGGCCCUGUCUGCAUCAGCACGGUUCUCGAAAGUUACGAACCCGAAUCCCUUAGAGCCACGUUCAUUAAAGAUUAUUUCUACAUCCAACAGAGGAUUGAGCAUCA
B3: chr6:86333760:86333761:-_ENSG00000135316_ENST00000355238|hu_mus|hu_hu_hu_mus_True|98_108 (ssRNA)
RNA: GGGAGUUCUACAGUCCGACGAUCUUCUUCAAGAAUCUGUUCCUUGGUUUUACUCUUAGGAAUCGAGCCCACAAAAAGCCUAUUGUUGGCAACUGAGAUGCAGACACCAAUGUGCUUCCCGGAACGAAUUUCAUGAUUAUUAUACAACAGAGGAUUGAGCAUCA
B4: chr12:493273:493274:-_ENSG00000073614_ENST00000399788|hu_mus|hu_hu_hu_mus_False|58_108 (ssRNA)
RNA: GGGAGUUCUACAGUCCGACGAUCUUUUCUCUCUACCACAGGGAUCUUCAAUGUAGAUCCUUGAAGUUCCCAAAAUUUUGCUAGUUGAUCCAAGAAGUCCAAUCUUACUCUAGUCAUUGCCUCAAGUUCAUUCAGGCGCUGGACCAACAGAGGAUUGAGCAUCA
B5: chr2:117093540:117093541:+_ENSMUSG00000027349_ENSMUST00000028825|mus_hu|motif|central (ssRNA)
RNA: GGGAGUUCUACAGUCCGACGAUCCAUUGUAAUCGUUGUCUUGGGUGACAAAGCAUAACGCUUAGGCUGAUAAAUUCUUGCGGUAUCAUCUGUUUUUACCUUUGCUCUAUCAGACCAUCCAAAGGACUGUACAGUCACAUCUAACAACAGAGGAUUGAGCAUCA
B6: chr16:45382771:45382772:-_ENSMUSG00000022661_ENSMUST00000163230|mus_mus|mus_mus_mus_hu_True|28_58 (ssRNA)
RNA: GGGAGUUCUACAGUCCGACGAUCCUGGGUCAUGUUAUAAGACAAAUGGACAGGGAGGGCAUGCUUCUCAAAAAAUGUGAACUACUCUCUAAGACUAACAAUAUUUACUAAGUGCUAAAAAUAAGUUAAAUGAAUAAGUUAAGACAACAGAGGAUUGAGCAUCA
B7: chr16:45382771:45382772:-_ENSMUSG00000022661_ENSMUST00000163230|mus_mus|mus_mus_mus_hu_True|28_28 (ssRNA)
RNA: B6 RNA with A80G, C84U, C86G
B8: chr16:45382771:45382772:-_ENSMUSG00000022661_ENSMUST00000163230|mus_mus|mus_mus_mus_hu_True|28_98 (ssRNA)
RNA: B6 RNA with A38G, A39G, A41C, A43C, A80G, C84U, C86G
B9: chr16:45382771:45382772:-_ENSMUSG00000022661_ENSMUST00000163230|mus_mus|mus_mus_mus_hu_True|8_28 (ssRNA)
RNA: GGGAGUUCUACAGUCCGACGAUCCUGGGUCAUGUUAUAAGACAAAUGGACAGGGAGGGCAUGCUUCUCAAAAAAUGUGAGCUAUUGUCUAAGACUAACAAUAUUUACUAAGUGCUAAAAAUAAGUUUUAAAUGGACGUUAAGACAACAGAGGAUUGAGCAUCA
B10: chr16:45382771:45382772:-_ENSMUSG00000022661_ENSMUST00000163230|mus_mus|mus_mus_mus_hu_True|1_28 (ssRNA)
RNA: B6 RNA with A80G, C84U, C86G, G137A, U138C, U139A, A140U, A141U, G142A, A143C
B11: chr6:29491266:29491267:-_ENSMUSG00000012535_ENSMUST00000012679|mus_mus|FALSE|FALSE (ssRNA)
RNA: GGGAGUUCUACAGUCCGACGAUCGGGUUGGGCUCUACAUUAAAAGCAACUUUGACCCUGGCUAGUCCGGACUAUCAUCCCUAACCAUGAUAUAAGCAGACCAGGCUCCUUGUCUGGACAUUUCUAAAGGUGAACAGUUGGGGGCAACAGAGGAUUGAGCAUCA
B12: chr3:182775190:182775191:-_ENSG00000078070_ENST00000265594|hu_mus|FALSE|FALSE (ssRNA)
RNA: GGGAGUUCUACAGUCCGACGAUCCUGCACACUACAGUCUCUUUCAAACAAGUACACUGCGUUGCCAUGGUGAUCACCAAACACCUGGACUUCUACAUGCCUUGGAGUGUCCACGAACUUCUCGAUCAACAUUGCAUCAUCAUUCAACAGAGGAUUGAGCAUCA
B13: 49705422_49710499_381_CDS_ENSG00000102531_ENST00000398316|human|control|control (ssRNA)
RNA: GGGAGUUCUACAGUCCGACGAUCAAAGUUGGACCUUCCAUGUGUAGAGUGAGCAUCUACAUCUCCAUAGACUUGUGAAGACUGAUACUGUGGCAUAUACUGUGUUGUCAUGUCUCCAGCUCCAGUCACGGGUGAGUACAUAUGCAACAGAGGAUUGAGCAUCA
B14: chr1:39494564:39494565:+_ENSG00000168653_ENST00000372967|hu_hu|hu_hu_hu_mus_True|1_1 (ssRNA)
RNA: GGGAGUUCUACAGUCCGACGAUCAUGCAUUCGCCUCAUCGUUUUGUACCGAAGCAAGCACUCUUCGAAGUCAUCGAACUCUAUCUUGCACUCCUUUUUCGCCCGGGUCCCACCGAUCCCGUGUGCACACUCUAUCCAUUCUUUCAACAGAGGAUUGAGCAUCA
B15: 117841126_117842589_621_3pUTR_ENSMUSG00000033326_ENSMUST00000106406|mouse|control|control (ssRNA)
RNA: GGGAGUUCUACAGUCCGACGAUCCUUCUCCACCAGGUCCAGGAUGGUCUUCAGCCGGCCGAUAUUCCACUCAUCAACGUGCUGUUCAUAGAGAGUACCAUUCACGUCUGCUCCAUAGAUGGGAGGAUUGAAUGUGAGGUUUUUCAACAGAGGAUUGAGCAUCA
B16: chr2:166765161:166765162:+_ENSMUSG00000002718_ENSMUST00000002790|mus_hu|motif|central (ssRNA)
RNA: GGGAGUUCUACAGUCCGACGAUCGGAUAAACAUAUUGCUUCAAACAUGUAGUGAUUAAAGUGAGGUUUGCUUGGGUUCUUACGGACAGCUAAUAGCUUCUGUGUAAGCUGAGUGAUGAGAGUAGGGAUGUAGGGGAUUAUGGCCAACAGAGGAUUGAGCAUCA
B17: chr16:45382771:45382772:-_ENSMUSG00000022661_ENSMUST00000163230|mus_mus|mus_mus_mus_hu_True|28_108 (ssRNA)
RNA: B6 RNA with G27A, C30G, A31U, G33A, A36G, A80G, C84U, C86G
B18: chr16:45382771:45382772:-_ENSMUSG00000022661_ENSMUST00000163230|mus_mus|mus_mus_mus_hu_True|28_48 (ssRNA)
RNA: B6 RNA with A80G, C84U, C86G, U87A
B19: chr16:45382771:45382772:-_ENSMUSG00000022661_ENSMUST00000163230|mus_mus|mus_mus_mus_hu_True|28_38 (ssRNA)
RNA: B6 RNA with A80G, C84U, C86G, U105G, A106C
B20: chr16:8858281:8858282:+_ENSMUSG00000022507_ENSMUST00000023150|mus_mus|FALSE|FALSE (ssRNA)
RNA: GGGAGUUCUACAGUCCGACGAUCCUCAUGAGGUGAGGAGGUGCUACAUAUUGAAUGCAAUGGAAAAAAGUAACCAGUGCUAAAGUUUUUAAAAAGUUUAAUGGAGCCAAUAAUUCGGCAUAUAAAUUGUGUUCUGGCAGACAUCAACAGAGGAUUGAGCAUCA
B21: chr16:8858281:8858282:+_ENSMUSG00000022507_ENSMUST00000023150|mus_mus|motif|central (ssRNA)
RNA: B20 RNA with U80G, A81G
B22: chr5:128440902:128440903:+_ENSG00000066583_ENST00000173527|hu_mus|hu_hu_hu_mus_True|38_48 (ssRNA)
RNA: GGGAGUUCUACAGUCCGACGAUCUUGAACGGUGCUGCCAAGUCCUUUGGGGUAUUGUUCCGUUAUGAUAACUGGAAUCCCUAAGAUCCGGGCCCCUUGCAACAAUCUCUGUCCCACACUAAUGAUGUCCCCAAAGUAUUUGAUCAACAGAGGAUUGAGCAUCA

target: T1, UNK ZnF1-3 (human, UniProt Q9C0B0 31-174); test: nsRBNS (natural sequence RNA bind-n-seq); RBNS binding buffer (assumed for nsRBNS): 25 mM Tris pH 7.5, 150 mM KCl, 3 mM MgCl2, 0.01% Triton X-100, 500 ug/ml BSA, 20 U/ml SUPERase-In, 4 C; UNK is unkempt and MSI1 is Musashi-1; names of the RNAs are library labels; protein concentration not given here; high values mean tight binding
T1 sequence: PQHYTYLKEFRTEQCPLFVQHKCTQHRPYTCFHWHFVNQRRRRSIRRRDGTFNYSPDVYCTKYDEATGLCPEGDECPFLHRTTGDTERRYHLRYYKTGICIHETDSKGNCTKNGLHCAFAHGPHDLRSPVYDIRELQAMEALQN

Binder | binding signal [enrichment R]
B1 | 1.25
B2 | 0.844
B3 | 1.34
B4 | 0.801
B5 | 0.494
B6 | 3.92
B7 | 11.4
B8 | 8.35
B9 | 5.08
B10 | 3.32
B11 | 0.897
B12 | 0.969
B13 | 0.997
B14 | 0.706
B15 | 1.09
B16 | 1.62
B17 | 10.2
B18 | 7.16
B19 | 12.5
B20 | 5.62
B21 | 3.41
B22 | 0.772
